# ALDH1A1 block: ALDH1A1 (human) enzyme inhibition; P00352; Purified ALDH1A1, NADH fluorescence, propionaldehyde substrate; Potency, µM (titrated, usually from 75.3 µM), inactives show at the top dose activity, negative = inhibition, most hits filed as inhibitors; 7.3% of 220,000 active;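 note: plate controls were no enzyme wells and a reference inhibitor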
# Target sequence (P00352 whole entry, looked up): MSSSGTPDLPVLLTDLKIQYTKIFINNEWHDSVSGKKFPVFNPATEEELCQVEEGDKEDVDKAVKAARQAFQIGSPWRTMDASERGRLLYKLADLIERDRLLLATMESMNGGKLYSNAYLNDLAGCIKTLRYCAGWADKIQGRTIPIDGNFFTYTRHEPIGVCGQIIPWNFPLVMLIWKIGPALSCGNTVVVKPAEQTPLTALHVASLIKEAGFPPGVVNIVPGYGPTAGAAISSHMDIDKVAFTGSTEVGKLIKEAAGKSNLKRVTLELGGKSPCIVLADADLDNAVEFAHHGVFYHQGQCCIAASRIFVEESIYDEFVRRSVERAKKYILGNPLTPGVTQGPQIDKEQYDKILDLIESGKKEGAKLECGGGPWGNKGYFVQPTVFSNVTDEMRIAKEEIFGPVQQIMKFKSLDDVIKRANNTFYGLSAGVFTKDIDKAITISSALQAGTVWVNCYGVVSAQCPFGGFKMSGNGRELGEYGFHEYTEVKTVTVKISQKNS
# HTT cytoprotect: protects HTT-Q103 PC12 cells, measured by ATP; PC12 HTT-Q103 induced, cytoprotection, ATP luminescence, 40 h; Potency, µM (titrated, usually from 56.4 µM), inactives show cytoprotection (ATP increase), hits mostly activators; 0.14% of 230,000 active; AID 1471; active = well fitted curve in the direction sought with a large enough effect; inconclusive = small, poorly fitted or top-dose-only effect, or another doubt; inactive = no such curve, though single readings can be large; an effect the other way counts as inactive or inconclusive; note: % of control where 0% means no effect; nearly all actives have a fitted effect of over 45% in size
#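 PC12 cells with ecdysone-inducible HTT exon 1 Q103-GFP, induced with 100 nM tebufenozide and co-treated with library compounds in a dose series (1536-well, 1500 cells/well). Cytoprotection read as ATP content by ATPlite luminescence.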
# JMJD2E inh: blocks human JMJD2E demethylase activity; JMJD2E catalytic domain, FDH-coupled NADH fluorescence (FDH is formaldehyde dehydrogenase); AID 2147; Potency, µM (titrated, usually from 57.1 µM), inactives show at the highest dose activity change, negative = inhibition, hits mostly inhibitors; 1.6% of 230,000 active;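 note: 0% = wells with enzyme and -100% = buffer wells without enzyme; nearly all actives have a fitted effect of over 50% in size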
# HPGD inh: blocks human HPGD enzyme activity. P15428. purified HPGD, NADH fluorescence kinetic, PGE2 substrate. Potency, µM, inactives show at the top dose activity change, negative = inhibition, actives largely listed as inhibitors. 4.3% of 150,000 active. AID 894; note: % is set by controls: 0 for no effect and ±100 for the full control effect
# Target sequence (P15428 whole entry, looked up): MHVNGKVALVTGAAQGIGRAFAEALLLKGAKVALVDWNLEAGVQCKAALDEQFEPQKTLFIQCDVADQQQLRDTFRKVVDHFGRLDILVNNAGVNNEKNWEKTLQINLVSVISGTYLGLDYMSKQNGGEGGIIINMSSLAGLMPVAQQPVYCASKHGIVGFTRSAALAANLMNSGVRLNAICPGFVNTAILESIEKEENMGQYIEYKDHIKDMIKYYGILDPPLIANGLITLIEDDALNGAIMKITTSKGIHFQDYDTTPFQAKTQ
#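 20 nM HPGD preincubated 15 min at room temperature with compound in 50 mM Tris-HCl pH 8, 0.01% Tween 20. Started with 1 mM NAD+ and 30 uM prostaglandin E2; NADH fluorescence (360/450 nm) read 5 times over 30-s intervals, last minus first.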
# HttQ103 aggreg: reduces HttQ103-GFP aggregates in PC12 cells; PC12 HttQ103-GFP aggregates, Acumen cytometry, 40 h; 1.1% of 220,000 active; Potency, µM (titrated, usually from 46.1 µM), for the others: top-dose activity change, negative = inhibition, actives largely listed as inhibitors; active = well fitted curve in the direction sought with a large enough effect; inconclusive = small, poorly fitted or top-dose-only effect, or another doubt; inactive = no such curve, though single readings can be large; an effect the other way counts as inactive or inconclusive; note: % is set by controls: 0 for no effect and ±100 for the full control effect; nearly all actives have a fitted effect of over 60% in size
#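 Aggregate formation scored by laser-scanning cytometer (488 excitation, 500–530 emission) in lysed PC12 cells expressing Q103-GFP after 100 nM tebufenozide induction; library tested in dose series, with ATPLite reagent added in the multiplex.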
# LMNA splice mod: LMNA splicing modulation | HeLa LMNA splicing GFP/RFP minigene ratio, 48 h | Potency, µM (doses to about 46.1 µM), for the others: at the top dose ratio change, negative = inhibition, hits mostly inhibitors | 0.01% of 200,000 active | AID 1487; active = well fitted inhibition curve with a large enough effect in the signal ratio, with a control signal flat, not every such curve was filed as active; inconclusive = small, poorly fitted or top-dose-only effect, or effect the other way, or a change in a side signal; the % refers to the signal ratio; note: % is set by controls: 0 for no effect and ±100 for the full control effect
#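 S3 HeLa cells stably expressing lamin A-EGFP splicing minigene plus DsRed2, 600 cells/well, 48 h compound exposure at 37C. Laser-scanning cytometry; analysed as GFP (500-530 nm)/RFP (575-640 nm) total intensity ratio; 0.5% DMSO vehicle.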
# * hit, by the source's call; ? = inconclusive; nt = no result shown; [ ] = remark or other dose. Compounds with a hit are over-represented: about 9.2% of the library has one in this group of screens. Unless noted, calls come from the whole dose curve; as a rule, active = well fitted inhibition curve with a large enough effect (not every such curve was filed as active); inconclusive = small, poorly fitted or top-dose-only effect, or another doubt; inactive = no such curve, though single readings can be large or run the other way. Potency is the fitted concentration of half-maximal effect.
SMILES,ALDH1A1 block,HTT cytoprotect,JMJD2E inh,HPGD inh,HttQ103 aggreg,LMNA splice mod
NNC(=O)C12CC3CC(C1)CC(n1ncnn1)(C3)C2,3.55µM*,nt,13.8%,-2.4%,-20.5%,-8.2%
COc1ccc(/C=C2\SC(=S)N(N3CCOCC3)C2=O)c(OC)c1,nt,-9.0%[10 µM],-2.4%,nt,-17.0%[9.22 µM],nt
O=C(c1ccc(NC(=O)C2(c3ccccc3)CCCC2)cc1)N1CCOCC1,nt,-4.9%[10 µM],3.1%,nt,8.7%[9.22 µM],nt
CCOC(=O)C1(CCOc2ccccc2)CCN(Cc2ccc(CO)o2)CC1,-9.4%,3.4%[10 µM],3.6%,nt,-16.6%[9.22 µM],?
COc1cc2c(C#N)c(N3CCCCC3)nc(N)c2c(N)n1,?,-32.4%,?,?,11.2µM*,-0.4%
O=C(OCc1nnc(-c2ccccc2)o1)c1ccc(CO)cc1,15.0%,-4.7%[10 µM],26.0%,nt,23.8%,7.3%[46 µM]
N#C/C(=C/c1ccccc1[N+](=O)[O-])c1nnc2n1CCCCC2,22.4µM*,2.4%[1.9 µM],-8.7%,2.51µM*,-9.4%,-14.2%
CCC(CC)C(=O)OCc1cc(=O)n2nc(C3CC3)sc2n1,nt,nt,nt,nt,nt,-12.4%[46 µM]
CCC(CC)NC(=O)COC(=O)c1cc(Br)ccc1Cl,4.4%,3.1%[10 µM],-6.4%,31.6µM*,-5.4%,-4.0%
CC(NC(=O)COC(=O)Cc1ccsc1)c1ccccc1 (configuration not stated),7.2%,29.7%[10 µM],-4.1%,-12.7%,17.2%,?
COc1cc(NC(=S)NC(=O)c2ccccc2C)ccc1NC(=O)c1cccs1,25.1µM*,0.0%[10 µM],-3.6%,?,-1.0%,?
COC(=O)c1ccc(Nc2c([N+](=O)[O-])c(=O)oc3ccccc23)cc1,nt,11.9%[10 µM],-1.3%,nt,1.3%[9.22 µM],nt
CC(=O)c1cccc(NC(=O)c2nc(-c3ccc(C)cc3)n3c2CCCCC3)c1,nt,nt,nt,nt,nt,6.1%[46 µM]
CCN(CC)CCn1c2ccccc2c2cnc(N=CN(C)C)c(C#N)c21,?,-87.1%,?,?,2.1%,?
CC(C)NC(=O)[C@H]1C[C@@H]1[C@H](NC(=O)OCc1ccccc1)c1ccccc1,-1.1%,-6.4%,2.3%,-9.4%,nt,nt
COc1cc(-c2[o+]c3cc(O)cc(O)c3cc2O)cc(O)c1O,6.5%[13.5 µM],-3.7%[10 µM],nt,-10.6%,nt,nt
CC(=O)C1=C(c2ccc(C)cc2)N(C(C)=O)n2c(nnc2-c2ccccc2)S1,nt,nt,nt,nt,nt,-13.7%[46 µM]
CCOc1cc(C)c(C(C)C)cc1S(=O)(=O)N1CCOCC1,3.55µM*,4.3%,-1.6%,-9.0%,3.0%,-10.2%
COc1cc(C2CC(=O)c3cnc(N4CCN(Cc5ccccc5)CC4)nc3C2)cc(OC)c1OC (configuration not stated),?,-35.0%[10 µM],-11.0%,?,?,-23.3%
Cc1sc(N/N=C/c2cccnc2)nc1-c1ccc(Cl)cc1,-1.7%,19.1%[10 µM],-13.3%,-25.6%,-21.4%,-9.3%
CN(CC(=O)Nc1ccc(S(=O)(=O)N2CCCC2)cc1)Cc1ccc(Cl)cc1Cl,?,11.1%[10 µM],-17.7%,-12.8%,?,?
CS(=O)(=O)N1CCC2(CCN(Cc3ccc(C#N)cc3)CC2)CC1,0.8%,?,nt,-2.7%,nt,nt
Cc1ccccc1-n1c(-c2csc3ccccc23)n[nH]c1=S,22.4µM*,nt,-0.7%,15.8µM*,13.9%,1.5%
O=C(Nc1ccc2c(c1)OCO2)C(c1ccccc1)N1CCN(C(=O)c2ccco2)CC1 (configuration not stated),2.99µM*,-1.9%[10 µM],0.1%,-19.4%,7.4%,12.6%
O=[N+]([O-])c1ccc(O)c(/C=N/Nc2ccc(Cl)nn2)c1,?,-70.0%,5.62µM*,-29.8%,?,?
SMILES,ALDH1A1 block,HTT cytoprotect,JMJD2E inh,HPGD inh,HttQ103 aggreg,LMNA splice mod
COc1c(S(=O)(=O)n2nc(C)cc2C)ccc(Cl)c1Cl,28.2µM*,-3.8%,-2.2%,22.4µM*,6.3%,?
c1coc(-c2nnc3sc(Cc4cccs4)nn23)c1,20µM*,-52.4%[10 µM],1.7%,?,?,-16.4%
CCc1ccc(CNC(=O)c2cnc3c(C)cccn3c2=O)cc1,nt,nt,nt,nt,nt,-0.3%[46 µM]
Cc1ccc2c(c1)C(C)(C)[C@]1(C)NC(=O)CCN21,39.8µM*,19.0%,?,-12.9%,?,0.6%
CCN1CCCc2cc(CN(CCN3CCOCC3)C(=S)Nc3cccc(C)c3)ccc21,7.94µM*,-34.2%,?,nt,-0.5%,-13.8%[46 µM]
O=C(NN=C1CCCC1)c1[nH]c2ccc(Cl)cc2c1-c1ccccc1,11.2µM*,-77.3%[10 µM],?,nt,-24.8%[9.22 µM],nt
O=C1c2oc3ccccc3c(=O)c2C(c2cccnc2)N1Cc1ccco1 (configuration not stated),14.1µM*,6.6%[1.9 µM],4.9%,-1.2%,3.0%,3.8%
O=C(CN1CCCc2ccccc21)NCCc1ccc(F)cc1,?,-67.4%,?,nt,-16.1%,nt
Cc1c(CCO)sc[n+]1CC(=O)OCCC12CC3CC(CC(C3)C1)C2,-8.7%,-15.3%[10 µM],-1.2%,-0.4%,4.2%,10.1%
COc1c(O)c(O)c2oc(-c3ccccc3)cc(=O)c2c1OC,?,24.1%[10 µM],31.6µM*,nt,11.3%[9.22 µM],nt
Cc1nn(-c2ccccc2)c2sc(C(=O)N(CC(=O)NC(C)(C)C)Cc3ccco3)cc12,25.1µM*,-3.1%[10 µM],?,-28.0%,-31.8%,-22.3%
CC1=C/C(=C/N(C)c2ccccc2)C(=O)S1,20µM*,4.6%,-23.9%,31.6µM*,6.5%,-0.3%
C=CCNC(=O)CSc1ccc(Cl)cc1,13.5%,-6.7%[0.074 µM],2.4%,-14.6%,4.6%,3.5%
COc1ccc(CNC(=O)Cn2c(=O)nc(-c3ccccc3)c3ccccc32)cc1OC,nt,nt,nt,nt,nt,-17.5%[46 µM]
O=C(Cc1ccccc1)N/N=C/c1ccccc1F,2.6%,11.1%[10 µM],0.3%,-23.1%,11.8%,1.0%
CCc1nnc(SCc2ccc(CSc3nnc(CC)n3N)cc2)n1N,-1.0%,6.9%,7.5%,-6.1%,-2.9%,13.5%
O=C(Nc1ccc(Cl)cc1)C(c1ccccc1)N1CCOCC1 (configuration not stated),17.8µM*,-15.5%,-1.4%,nt,6.8%,nt
COc1cccc(/C=N/Nc2ccc(S(=O)(=O)O)cc2)c1O,10µM*,-12.1%,?,31.6µM*,-0.4%,3.0%
COC(=O)[C@@H](N)Cc1ccc(O)c(O)c1,7.0%,-143.7%,12.6µM*,-12.8%,22.9%,?
Cc1ccc(-n2nc(-c3ccco3)cc2C(=O)O)cc1,nt,-5.4%[10 µM],?,nt,-22.4%[9.22 µM],nt
